Measurements: PubChem BioAssay (NCI)
Values joined by “and” are separate entries in the source; they are usually repeats but may differ in a detail not shown here. Equal entries are not always repeated. About 79,000 compounds went through this panel and 15% of them were active in at least one assay; those are over-represented in the sample as a whole. Rule as the data show it: active = growth inhibition above about 70%; inactive = the rest.

Tests used:
[1] = NCI Yeast Anticancer Drug Screen. Data for the rad52 strain (AID 147);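 also: 0% = growth of vehicle-treated control cultures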; details: S. cerevisiae rad52 mutant growth inhibition, hits give high values
Summary of the method: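 Read-out: growth inhibition versus vehicle-treated controls. Cells were a DNA repair-deficient yeast strain treated with compounds.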

[2] = NCI Yeast Anticancer Drug Screen. Data for the wt1 strain (AID 149);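 also: 0% = growth of vehicle-treated wt1 cultures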; details: S. cerevisiae wt1 strain (SPY 50644) growth inhibition, hits give high values
Summary of the method: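 Vehicle-normalised growth inhibition; strain wt1; compound exposure.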

[3] = NCI Yeast Anticancer Drug Screen. Data for the rad50EPP+ strain (AID 151);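 also: 0% = growth of vehicle-treated control cultures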; details: S. cerevisiae rad50 mutant strain, hits give high values
Summary of the method: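 Growth inhibition read against vehicle controls in rad50EPP+ yeast, a strain altered in DNA damage repair, after compound exposure.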

[4] = NCI Yeast Anticancer Drug Screen. Data for the mgt1 strain (AID 153); details: S. cerevisiae mgt1 mutant growth inhibition, hits give high values
Summary of the method: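 mgt1 yeast grown with test compound; read-out is growth inhibition versus vehicle-treated cultures.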

[5] = NCI Yeast Anticancer Drug Screen. Data for the rad50 strain (AID 155);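 also: 0% = growth of vehicle-only cultures of the same strain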; details: S. cerevisiae rad50 strain growth inhibition, hits give high values
Summary of the method: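 A DNA repair-deficient yeast mutant serves as the test organism; compound-induced growth inhibition is calculated against vehicle-treated cells.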

[6] = NCI Yeast Anticancer Drug Screen. Data for the mec2-1 strain (AID 157); details: S. cerevisiae mec2-1 strain, hits give high values
Summary of the method: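 Yeast mec2-1 mutant treated with compound. Readout: growth inhibition vs vehicle controls.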

[7] = NCI Yeast Anticancer Drug Screen. Data for the rad14 strain (AID 159);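 also: 0% = growth of vehicle-treated control cultures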; details: S. cerevisiae rad14 strain growth inhibition, hits give high values
Summary of the method: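 Vehicle-treated cultures served as the baseline for growth inhibition of a DNA repair-mutant yeast strain exposed to each compound.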

[8] = NCI Yeast Anticancer Drug Screen. Data for the sgs1 mgt1 strain (AID 161);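 also: 0% = growth of cultures given vehicle only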; details: S. cerevisiae sgs1 mgt1 strain, hits give high values
Summary of the method: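 Test agents were incubated with a DNA-repair-mutant yeast strain. Growth was then read and compared against vehicle-treated controls.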

[9] = NCI Yeast Anticancer Drug Screen. Data for the CLN2oe strain (AID 163);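 also: 0% = growth of vehicle-only control cultures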; details: S. cerevisiae CLN2oe strain, hits give high values
Summary of the method: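 Read-out: yeast growth inhibition, expressed relative to vehicle-only controls. The strain bears an engineered cell-cycle alteration.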

[10] = NCI Yeast Anticancer Drug Screen. Data for the cln2 rad14 strain (AID 165);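 also: 0% = growth equal to vehicle treated cultures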; details: S. cerevisiae cln2 rad14 strain, hits give high values
Summary of the method: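 cln2 rad14 yeast strain; compound exposure; growth inhibition read vs vehicle controls.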

[11] = NCI Yeast Anticancer Drug Screen. Data for the bub3 strain (AID 167); details: S. cerevisiae bub3 mutant strain, hits give high values
Summary of the method: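 Inhibition values come from growth of compound-treated mutant yeast normalised to vehicle-treated controls.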

[12] = NCI Yeast Anticancer Drug Screen. Data for the wt2 strain (AID 169);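 also: 0% = growth of vehicle-treated yeast cultures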; details: S. cerevisiae wt2 strain growth inhibition, hits give high values
Summary of the method: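 Read-out: growth inhibition versus vehicle-treated control cultures after compound exposure of the yeast strain.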

[13] = NCI Yeast Anticancer Drug Screen. Data for the mlh1 strain (AID 171);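 also: 0% = growth of vehicle-treated control cultures of the same strain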; details: S. cerevisiae mlh1 strain growth inhibition, hits give high values
Summary of the method: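 Read-out: growth inhibition versus vehicle controls. Strain: engineered yeast with a defined DNA repair or cell cycle defect, compound-treated.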

[14] = NCI Yeast Anticancer Drug Screen. Data for the sgs1 strain (AID 173);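 also: 0% = growth of vehicle-only control cultures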; details: S. cerevisiae sgs1 mutant, hits give high values
Summary of the method: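 Read-out: yeast growth inhibition relative to vehicle controls, following compound exposure of a strain with a defined DNA repair/cell cycle alteration.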

[15] = NCI Yeast Anticancer Drug Screen. Data for the mlh1 rad18 strain (AID 175); details: S. cerevisiae mlh1 rad18 strain growth inhibition, hits give high values
Summary of the method: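 Yeast w/ defined DNA-repair lesions; compound exposure; growth vs vehicle controls → % inhibition.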

[16] = NCI Yeast Anticancer Drug Screen. Data for the rad18 strain (AID 177); details: S. cerevisiae rad18 mutant growth inhibition, hits give high values
Summary of the method: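 Readout: growth inhibition vs vehicle controls. Cells: genetically altered yeast strain, DNA repair defect.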

[17] = at 5.0 µM (retest, dose inferred, filed as 0.5)
[18] = at 50.0 µM (retest, dose inferred, filed as 5.0)

Measured: growth inhibition

CCCCCCOC(=O)NCCOC(=O)Nc1ccccc1
inactive: [1]; at 1.2 µM 1% | [1]; at 3.7 µM 3% | [1]; at 11.0 µM 7% | [1]; at 33.0 µM 7% | [1]; at 100.0 µM 6% | [2]; at 1.2 µM 1% | [2]; at 3.7 µM 1% | [2]; at 11.0 µM 2% | [2]; at 33.0 µM 2% | [2]; at 100.0 µM 1% | [3]; at 1.2 µM 3% | [3]; at 3.7 µM 6% | [3]; at 11.0 µM 11% | [3]; at 33.0 µM 17% | [3]; at 100.0 µM 15% | [4]; at 1.2 µM -1% | [4]; at 3.7 µM 1% | [4]; at 11.0 µM 3% | [4]; at 33.0 µM 22% | [4]; at 100.0 µM 4% | [5]; at 1.2 µM 4% | [5]; at 3.7 µM 5% | [5]; [17] 0% | [5]; at 11.0 µM 7% | [5]; at 33.0 µM 8% | [5]; [18] 5% | [5]; at 50.0 µM 19.7% | [5]; at 100.0 µM 7% | [6]; at 1.2 µM 0% | [6]; at 3.7 µM 3% | [6]; [17] -5% | [6]; at 11.0 µM 3% | [6]; at 33.0 µM 5% | [6]; [18] 1% | [6]; at 50.0 µM 6.15% | [6]; at 100.0 µM 8% | [7]; at 1.2 µM 6% | [7]; at 3.7 µM 7% | [7]; at 11.0 µM 12% | [7]; at 33.0 µM 17% | [7]; at 100.0 µM 16% | [8]; [17] 12% | [8]; [18] 10% | [8]; at 50.0 µM 20.2% | [9]; at 1.2 µM 1% | [9]; at 3.7 µM 4% | [9]; at 11.0 µM 1% | [9]; at 33.0 µM 3% | [9]; at 100.0 µM -2% | [10]; [17] 5% | [10]; [18] 19% | [10]; at 50.0 µM 6.5% | [11]; at 1.2 µM 3% | [11]; at 3.7 µM 2% | [11]; [17] 9% | [11]; at 11.0 µM 5% | [11]; at 33.0 µM 1% | [11]; [18] -2% | [11]; at 50.0 µM 11.1% | [11]; at 100.0 µM 0% | [12]; at 1.2 µM 1% | [12]; at 3.7 µM -1% | [12]; at 11.0 µM -1% | [12]; at 33.0 µM 0% | [12]; at 100.0 µM -2% | [13]; at 1.2 µM -1% | [13]; at 3.7 µM -1% | [13]; at 11.0 µM 2% | [13]; at 33.0 µM 4% | [13]; at 100.0 µM 6% | [14]; at 1.2 µM 2% | [14]; at 3.7 µM 2% | [14]; at 11.0 µM 3% | [14]; at 33.0 µM 9% | [14]; at 100.0 µM 9% | [15]; [17] 19% | [15]; [18] 53% | [15]; at 50.0 µM 17.7% | [16]; at 1.2 µM 2% | [16]; at 3.7 µM 2% | [16]; at 11.0 µM 13% | [16]; at 33.0 µM 4% | [16]; at 100.0 µM 6%

COc1cc(/C=C2\CCC/C(=C\c3ccc(O)c(OC)c3)C2=O)ccc1O
inactive: [1]; at 1.2 µM -6% | [1]; at 3.7 µM -6% | [1]; at 11.0 µM 9% | [1]; at 33.0 µM 11% | [1]; at 100.0 µM 4% | [2]; at 1.2 µM 1% | [2]; at 3.7 µM 10% | [2]; at 11.0 µM 15% | [2]; at 33.0 µM 12% | [2]; at 100.0 µM 15% | [3]; at 1.2 µM 0% | [3]; at 3.7 µM -2% | [3]; at 11.0 µM 24% | [3]; at 33.0 µM 22% | [3]; at 100.0 µM 15% | [4]; at 1.2 µM 0% | [4]; at 3.7 µM -1% | [4]; at 11.0 µM 1% | [4]; at 33.0 µM 0% | [4]; at 100.0 µM -3% | [5]; at 1.2 µM -30% | [5]; at 3.7 µM -9% | [5]; [17] 13% | [5]; at 11.0 µM -7% | [5]; at 33.0 µM -7% | [5]; [18] 12% | [5]; at 50.0 µM 2.8% and 9.55% | [5]; at 100.0 µM 8% | [6]; at 1.2 µM -1% | [6]; at 3.7 µM 0% | [6]; [17] 4% | [6]; at 11.0 µM 1% | [6]; at 33.0 µM 0% | [6]; [18] 15% | [6]; at 50.0 µM -13.1% and 63.1% | [6]; at 100.0 µM 0% | [7]; at 1.2 µM 5% | [7]; at 3.7 µM -3% | [7]; at 11.0 µM 12% | [7]; at 33.0 µM 4% | [7]; at 100.0 µM 5% | [8]; [17] 8% | [8]; [18] 57% | [8]; at 50.0 µM -12.4% and 59.1% | [9]; at 1.2 µM -7% | [9]; at 3.7 µM -6% | [9]; at 11.0 µM -7% | [9]; at 33.0 µM -5% | [9]; at 100.0 µM -6% | [10]; [17] -4% | [10]; [18] 6% | [10]; at 50.0 µM 1.65% and 9.95% | [11]; at 1.2 µM -5% | [11]; at 3.7 µM -2% | [11]; [17] 1% | [11]; at 11.0 µM -2% | [11]; at 33.0 µM -4% | [11]; [18] 15% | [11]; at 50.0 µM -24.9% and 44% | [11]; at 100.0 µM -12% | [12]; at 1.2 µM 6% | [12]; at 3.7 µM 16% | [12]; at 11.0 µM 22% | [12]; at 33.0 µM 27% | [12]; at 100.0 µM 18% | [13]; at 1.2 µM -8% | [13]; at 3.7 µM -2% | [13]; at 11.0 µM -2% | [13]; at 33.0 µM -1% | [13]; at 100.0 µM -2% | [14]; at 1.2 µM -15% | [14]; at 3.7 µM -10% | [14]; at 11.0 µM 3% | [14]; at 33.0 µM 5% | [14]; at 100.0 µM -6% | [16]; at 1.2 µM -7% | [16]; at 3.7 µM 5% | [16]; at 11.0 µM 3% | [16]; at 33.0 µM 1% | [16]; at 100.0 µM -7%
